# Measured values reported in article PMC4336329 (PLoS ONE, 2015).
# Hit rate of the full screen: of about 310,000 compounds, about 14,000 (4.5%) showed an effect of 50% or more. Effects have a minus sign here. Many of the other results were omitted from the sample, so strong results are more common in it than they were.
# Target: human ether-à-go-go-related gene (hERG) potassium channel (human, UniProt Q12809)
# Test: primary screen, population patch clamp on CHO cells stably expressing hERG; higher = less effect of the substance
# 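Also: peak tail current of the secondary pulse compared with the same well before compound.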
# Sequence of human ether-à-go-go-related gene (hERG) potassium channel (Q12809 whole entry, looked up): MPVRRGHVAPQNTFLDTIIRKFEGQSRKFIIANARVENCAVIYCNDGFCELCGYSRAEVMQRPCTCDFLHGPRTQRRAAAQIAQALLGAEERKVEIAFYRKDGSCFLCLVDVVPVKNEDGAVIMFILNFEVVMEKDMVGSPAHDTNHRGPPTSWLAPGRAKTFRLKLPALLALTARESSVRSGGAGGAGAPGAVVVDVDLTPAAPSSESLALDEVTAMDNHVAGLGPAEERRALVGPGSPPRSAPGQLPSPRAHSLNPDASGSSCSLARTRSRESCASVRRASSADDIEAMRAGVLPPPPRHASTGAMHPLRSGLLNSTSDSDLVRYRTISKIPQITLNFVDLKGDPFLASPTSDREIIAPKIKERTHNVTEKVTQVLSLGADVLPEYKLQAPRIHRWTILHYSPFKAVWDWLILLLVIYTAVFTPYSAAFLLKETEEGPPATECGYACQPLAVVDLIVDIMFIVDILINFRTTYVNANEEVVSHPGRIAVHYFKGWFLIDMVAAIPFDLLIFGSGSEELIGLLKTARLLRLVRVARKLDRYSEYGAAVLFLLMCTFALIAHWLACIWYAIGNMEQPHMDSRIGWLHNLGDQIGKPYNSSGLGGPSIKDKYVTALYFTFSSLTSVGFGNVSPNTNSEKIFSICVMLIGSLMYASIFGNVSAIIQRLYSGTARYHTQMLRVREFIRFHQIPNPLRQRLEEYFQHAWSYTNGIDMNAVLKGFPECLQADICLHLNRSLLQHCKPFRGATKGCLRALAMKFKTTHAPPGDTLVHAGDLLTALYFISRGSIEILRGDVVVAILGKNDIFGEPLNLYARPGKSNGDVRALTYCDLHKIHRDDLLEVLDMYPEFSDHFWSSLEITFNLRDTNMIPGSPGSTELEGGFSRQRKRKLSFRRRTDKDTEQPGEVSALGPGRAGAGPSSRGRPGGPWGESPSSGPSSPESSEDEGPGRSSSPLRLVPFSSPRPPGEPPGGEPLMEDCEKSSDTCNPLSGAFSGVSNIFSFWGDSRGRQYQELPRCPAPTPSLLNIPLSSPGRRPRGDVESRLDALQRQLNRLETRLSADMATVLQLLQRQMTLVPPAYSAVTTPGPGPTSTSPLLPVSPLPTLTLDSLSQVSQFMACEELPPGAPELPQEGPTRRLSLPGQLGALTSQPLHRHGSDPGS
row,Structure (SMILES),"hERG current change (%, negative = inhibition) at 10uM"
1,Cc1csc(NC(=O)CSc2nnc(-c3ccccn3)n2-c2ccc(C)c(C)c2)n1,-78.5%
2,COc1ccccc1CN1Cc2cccc3c2[C@@H](CC1=O)[C@H](O)[C@H](O)C3,4.43%
3,COCCNC(=O)C1CC2Cn3c(nc4cc(Cl)c(Cl)cc43)C2N1C (centres unmarked),-26.5%
4,CCN(CC)S(=O)(=O)c1ccc(N2CCCC2)c(NC(=O)C2=COCCO2)c1,-40%
5,O=C1c2ccccc2-c2onc3c(N4CCN(CCO)CC4)cc(N4CCN(C(=O)c5ccco5)CC4)c1c23,-22.1%
6,CC(=O)N1CCc2cc(S(=O)(=O)NC(CC(C)C)C(=O)N3CCn4c3nc3ccccc34)ccc21 (centres unmarked),-60%
7,COc1ccc(CN(C)C(=O)C23CC4CC(CC(C4)C2)C3)c(OC)c1,-25%
8,FC(F)(F)c1ccccc1N1CC1c1ccncc1 (centres unmarked),13.3%
9,O=[N+]([O-])c1c(Nc2ccccn2)cc(Cl)c2nonc12,9.59%
10,Cc1ccc(N2C(=N)SCC2=O)cc1Cl,-70.6%
11,COC(=O)C1=C(C)C(c2ccc(OC)cc2OC)NC(=O)N1 (centres unmarked),13.1%
12,N#Cc1ccc(NCCc2ccccn2)c([N+](=O)[O-])c1,-74%
13,CN(C)c1ccc(NC(=O)CN2CCN(S(=O)(=O)c3cc(Cl)ccc3Cl)CC2)cc1,-1.09%
14,COc1ccc(S(=O)(=O)N2CCN(C(=O)NC3CCCCC3)CC2)cc1OC,-17.7%
15,C/C(=N\NC(=O)c1cccnc1)c1ccc(OC2OCCOC2Oc2ccc(/C(C)=N/NC(=O)c3cccnc3)cc2)cc1 (centres unmarked),8.81%
16,COc1ccc(CN2CCCC(C(=O)c3sccc3C)C2)cc1O (centres unmarked),-71.9%
17,CSc1ccc(CC(=O)N2CCC(n3nccc3NC(=O)C3CC3)CC2)cc1,-8.47%
18,CNC(=O)c1ccccc1Sc1ccccc1C#N,19.1%
19,COc1ccc(C(c2nnnn2C2CCCC2)N2CCN(C3CCCC3)CC2)cc1OC.Cl (centres unmarked),-22.7%
20,Cn1cnc2cc(NCc3ccc(Cl)cc3)ccc21,-18.3%
21,O=C(O)C1(c2ccccc2)CCN(S(=O)(=O)c2ccc(F)c(F)c2)CC1,2.44%
22,COc1ccc(-n2c(SCC(N)=O)nc3sc4c(c3c2=O)CCC4)cc1,-16.9%
23,Cn1c(NCc2ccco2)nc2ccccc21,-10.2%

row,Structure (SMILES),"hERG current change (%, negative = inhibition) at 10uM"
1,O=C(CCN1CCCCO1)N1CCCC(Nc2ccc(F)cc2)C1 (centres unmarked),12.7%
2,Cc1ccc(N2CC(C(=O)Nc3nnc(SCCN4CCOCC4)s3)CC2=O)cc1C (centres unmarked),20.7%
3,C=CCNc1nc(C(=O)OCC)nc2ccccc12,11.1%
4,Cc1cc2nc(C3CCN(CC4COc5ccccc5O4)CC3)[nH]c2cc1C (centres unmarked),-73.9%
5,Brc1cnc(N2CCCCC2)nc1N1CCOCC1,-6.45%
6,O=C(NC1(C(=O)NC2CCCCC2)CCCCC1)c1ccccn1,2.56%
7,Cc1ccc(S(=O)(=O)NCC(=O)N(CC(=O)NCC2CCCO2)Cc2ccc(Cl)cc2)cc1 (centres unmarked),-11%
8,Cl.OC1(c2ccc3ccccc3c2)CCN(Cc2ccccc2)C1 (centres unmarked),-57.1%
9,Cn1c(-c2ccc(Cl)nc2)nc2cc(Cl)ccc21,-9.09%
10,C[C@@H]1NC(=O)c2cc([N+](=O)[O-])cc(I)c2NCC[C@@H](C(N)=O)NC(=O)[C@H](CC(N)=O)NC1=O,11.2%
11,CCN(CC)CCn1c(=N)n(CC(O)COc2ccccc2)c2ccccc21.Cl (centres unmarked),-52.1%
12,Cc1cccc(N2CCN(C(=O)Cc3cn(C)c4ccccc34)CC2)c1C,-7.32%
13,Cc1cccc(-n2c(O)c(C=NC3CCS(=O)(=O)C3)c3ccccc3c2=O)c1C (centres unmarked),-54.1%
14,CC1CCN(CCc2nc3ccccc3[nH]2)CC1,-63.7%
15,O=C(NCCc1c[nH]c2ccccc12)/C(=C\c1ccco1)NC(=O)c1ccco1,-21.3%
16,Cc1nc2ncnn2c(N2CCC(C(=O)NCC3CCCO3)CC2)c1Cc1ccccc1 (centres unmarked),-17.6%
17,Fc1ccc(SCCc2ccncc2)cc1,-29.9%
18,Cc1cccc(C(=O)N2CCC(n3nnc4cc(F)ccc43)CC2)c1,-34.8%
19,CS(=O)(=O)c1ccc(C(=O)NCc2ccccc2F)cc1,6.24%
20,OCCC#Cc1ccc(CN2CCN(CCc3ccccc3)C(CCO)C2)cc1 (centres unmarked),-20.7%
21,Cc1ccc(S(=O)(=O)N2CCN(C(=O)c3ccco3)CC2)c(C)c1,-7.22%
22,O=C(/C=C/c1ccccc1)N/C(=C\c1ccco1)C(=O)O,19.6%
23,COc1ccc(CNC(=O)C2=CC(c3ccc(C)cc3)=NS(=O)(=O)N2C)cc1,-9.69%

row,Structure (SMILES),"hERG current change (%, negative = inhibition) at 10uM"
1,O=C(NCc1c(O)ccc2ccccc12)c1ccccc1,12%
2,CCCCCn1c(NCc2ccco2)nc2ccccc21,-74.8%
3,OC(COC(c1ccccc1)c1ccccc1)CN1CCN(c2cccc(Cl)c2)CC1 (centres unmarked),6.16%
4,Cc1ccc2c(c1)c1c3n2CCN=C3CCC1.Cl,-76.3%
5,CN1C(=O)NC(c2ccccc2Cl)C2=C1CC(C)(C)CC2=O (centres unmarked),5.71%
6,c1ccc(CCn2nnnc2CN2CCC(n3nnc4ccccc43)CC2)cc1,-36.4%
7,CC(C)(C)c1nn(-c2ccccc2)c2[nH]c(=O)c(CNCc3ccc4c(c3)OCO4)cc12,-17.9%
8,O=C(c1cc(-c2ccccc2Cl)nc2ccccc12)N1CCN(c2ccccc2O)CC1,-22.6%
9,Cc1ccc2[nH]c(=O)c(CN(CCCN(C)C)C(=O)Nc3cccc(Cl)c3)cc2c1,-53.6%
10,O=C(Cn1nc(CNc2ccc(Cl)cc2)[n+]2c1CCCCC2)c1ccccc1.[Br-],9.17%
11,CCOC(=O)CC(NC(=O)c1cc2cccc(OC)c2oc1=O)c1ccc(OC)cc1 (centres unmarked),-5.76%
12,COC(=O)c1ccccc1NC(=O)c1cc[n+](C)cc1,11.8%
13,O=C(CN1CCN(Cc2ccc(F)cc2)CC1)Nc1ccccc1F,-35.2%
14,N#C/C(=N\Nc1ccc([N+](=O)[O-])cc1)C(N)=S,13.4%
15,O=C(CC1C(=O)NCCN1CC1CCCCC1)NCc1ccc(F)cc1 (centres unmarked),-20.3%
16,Cc1ccc(C(=O)N2CCN(c3cccc(Cl)c3)CC2)cc1C,-13.4%
17,CCCn1c(N)c(C(=O)CSc2nnc(Cc3cccs3)n2C2CC2)c(=O)n(C)c1=O,-0.534%
18,CC(=O)c1ccc(OCCOc2ccc([N+](=O)[O-])cc2)cc1,-57.6%
19,CCOC(=O)CSc1nnc(-c2ccccc2NC(=O)c2ccccc2)o1,12.2%
20,COc1ccc(CNC(=O)c2ccc(N3CCC4(CC3)CC(c3ccc(Cl)cc3)=NO4)c([N+](=O)[O-])c2)cc1,9.12%
21,Cc1ccc(S(=O)(=O)N(C(=N)N)c2nc(N(C)C)nc(N(C)C)n2)cc1,4.96%
22,CC[n+]1c(C)sc2cc(C)ccc21.[I-],15%
23,CCCN1CCN(CCCNC(=O)Cn2nc(-c3ccccc3)ccc2=O)CC1,-22.2%

row,Structure (SMILES),"hERG current change (%, negative = inhibition) at 10uM"
1,CCOC(=O)c1csc(NC(=O)c2ccccc2)n1,-8.86%
2,COCCn1nnnc1C(c1cccc(C#N)c1)N1CCCCCC1.Cl (centres unmarked),-56.6%
3,O=C(Nc1cccnc1Cl)c1ccc(S(=O)(=O)N2CCCCCC2)cc1,-8.39%
4,COc1cc(/C=C(\C#N)C(=O)NCC2CCCO2)ccc1OCC(N)=O (centres unmarked),28.7%
5,CCOc1ccc(CNCCc2ccc(S(N)(=O)=O)cc2)cc1.Cl,-70.1%
6,CC1(C)CC(=O)C=C(NC2=CC3OC(c4ccccc4)OCC3OC2=O)C1 (centres unmarked),-0.196%
7,Cc1cc(C)c(NC(=S)N(CCN2CCCCC2)Cc2ccco2)c(C)c1,-37.9%
8,O=C(c1ccco1)N1CCN(C(=O)c2cc(-c3ccncc3)nc3ccc(Br)cc23)CC1,-72.7%
9,Cc1cc(Nc2cccc([N+](=O)[O-])c2)c2ccccc2n1,-76.9%
10,Cc1cccc(OCc2n[nH]c(=S)n2-c2ccccc2)c1,10.1%
11,COc1ccc(S(=O)(=O)Cc2ccc(C(=O)N3CCN(c4ccccc4)CC3)o2)cc1,-37.6%
12,CN1CCN(c2ccc([N+](=O)[O-])cc2C(=O)c2ccccc2)CC1,-54.2%
13,NNc1nnc2c3cc(F)ccc3n(Cc3ccccc3)c2n1,-22.4%
14,COc1ccccc1CN1CC(C(=O)N2CCOCC2)CCC1=O (centres unmarked),-14.6%
15,O=S(=O)(Nc1ccccc1)c1ccc2c(c1)CCO2,11%
16,CC(C)(O)C#Cc1ccc(CN2CCC(n3nccc3NC(=O)C3CC3)CC2)cc1,-19%
17,COc1ccc(C(=O)C2CCCN(Cc3ccc(NC(C)=O)cc3)C2)cc1OC (centres unmarked),-21.1%
18,COc1ccc(C(=O)CCN2CCN(c3ccc(OC)cc3)CC2)cc1,-73.1%
19,CCOc1ccc2[nH]c3c(NCCOC)ncnc3c2c1,-9.5%
20,CCC(COC)NCc1cn(-c2ccc(F)cc2F)nc1-c1ccccc1C (centres unmarked),-18%
21,Cc1cccc(NC(=O)CSc2nncn2-c2ccccn2)c1,-1.31%
22,O=C(CCC(=O)N1CCN(c2ccc(O)cc2)CC1)c1ccc(Br)cc1,-44.4%
23,O=C(NCc1ccccn1)C1CCN(S(=O)(=O)N2CCCC2)CC1,-8.11%
